In PubChem BioAssay (NCI):
Values joined by “and” are separate entries in the source; they are usually repeats but may differ in a detail not shown here. Equal values may be shown once. The panel holds about 83,000 compounds, 20% with a hit somewhere; the sample as a whole holds those more often.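 Activity criterion: percent growth below 10, measured after cells in 96-well plates were exposed to a single compound concentration for 48 hours.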 Active and inactive are the calls of the source.

Key:
Experiment in all cases: NCI-60 one-dose screen, 48 h (100 = growth as untreated, 0 = no growth, -100 = all killed)
[1] = tested on: SNB-75 CNS
[2] = tested on: SNB-19 CNS
[3] = tested on: U251 CNS
[4] = tested on: PC-3 prostate; conditions: 10 µM unless noted
[5] = tested on: SK-MEL-5 melanoma; conditions: 10 µM unless noted
[6] = tested on: UACC-62 melanoma
[7] = tested on: LOX IMVI melanoma
[8] = tested on: SK-MEL-28 melanoma; conditions: 10 µM unless noted
[9] = tested on: HT29 colon; conditions: 10 µM unless noted

Measured: growth

Oc1cc(Cl)ccc1Oc1ccc(Cl)cc1Cl
inactive: [1]; 10 µM unless noted 48.3% | [2]; 10 µM unless noted 23.7% | [4] 39% | [6]; 10 µM unless noted 24.4% | [7]; 10 µM unless noted 11.5% | [8] 46.8%
active: [3]; 10 µM unless noted 8.21% | [5] -32%

CCCC[C@@H]1CCN2C[C@@H](O)[C@@H](O)[C@@H]2[C@H]1O
inactive: [6]; 10 µM unless noted 111% [100 µM] and 89.9% [100 µM]

O=C=Nc1ccc(Br)cc1
inactive: [9] 118% | [1]; 10 µM unless noted 99.1% | [2]; 10 µM unless noted 111% | [3]; 10 µM unless noted 110% | [5] 81% | [7]; 10 µM unless noted 106% | [8] 110%

O=C(O)CCCc1ccc(N(CCCl)CCCl)cc1
active: [1]; 75 µM 3.53%
inactive: [1]; 10 µM 88.9% and 90.1% | [2]; 10 µM 102% and 95.9% | [2]; 75 µM 32.9% | [3]; 10 µM 85.1% and 84% | [3]; 75 µM 30% | [6]; 10 µM 82.7% and 78.8% | [6]; 75 µM 28.6% | [7]; 10 µM 83.1% and 80.2% | [7]; 75 µM 26.7% | [8] 99.3%

NC(=O)Oc1cc(OC(N)=O)cc(N(CCCl)CCCl)c1
inactive: [9] 64.1% | [1]; 10 µM unless noted 49.2% | [2]; 10 µM unless noted 74.6% | [4] 71.7% | [5] 73.3% | [6]; 10 µM unless noted 46.2% | [7]; 10 µM unless noted 42.6% | [8] 82.5%

C[C@]12CC[C@H]3[C@@H](CC=C4c5nc(N)sc5CC[C@@]43C)[C@@H]1CC[C@@H]2O
inactive: [9] 95.5% | [1]; 10 µM unless noted 89.9% | [2]; 10 µM unless noted 99.2% | [3]; 10 µM unless noted 97.4% | [4] 98.5% | [5] 98.5% | [6]; 10 µM unless noted 87.8% | [7]; 10 µM unless noted 104% | [8] 113%

C[C@]12CCc3sc(Nc4ccc(O)cc4)nc3C1=CC[C@@H]1[C@@H]2CC[C@]2(C)C(=O)CC[C@@H]12
active: [7]; 10 µM unless noted -8.01%
inactive: [9] 10.3% | [1]; 10 µM unless noted 41.7% | [2]; 10 µM unless noted 64.6% | [3]; 10 µM unless noted 19.5% | [5] 62% | [6]; 10 µM unless noted 55.8% | [8] 77.9%

C=C1C(=O)OC2/C=C(\C)CC/C=C(/C)CC(OC(=O)/C(=C/CO)CO)C12 (stereo not given)
active: [6]; 10 µM unless noted -89.6% [100 µM] and -100% [100 µM]

CCC(Br)(CC)C(=O)NC(N)=O
inactive: [9] 108% | [1]; 10 µM unless noted 86.1% | [2]; 10 µM unless noted 104% | [3]; 10 µM unless noted 105% | [7]; 10 µM unless noted 102% | [8] 109%

C/C(=C\c1ccn(-c2ccc(N)cc2F)n1)[C@@H]1C[C@@H]2O[C@]2(C)CCC[C@H](C)[C@H](O)[C@@H](C)C(=O)C(C)(C)[C@@H](O)CC(=O)O1
inactive: [2]; 10 µM unless noted 26% | [3]; 10 µM unless noted 18.9% | [4] 17% | [6]; 10 µM unless noted 11.6% | [7]; 10 µM unless noted 27.3% | [8] 54.5%
active: [1]; 10 µM unless noted -6.93% | [5] 8.85%

CCCn1cc2c3c(cccc31)[C@H]1C[C@@H](C)CN(C)[C@@H]1C2
inactive: [1]; 10 µM unless noted 58.2% | [2]; 10 µM unless noted 91.2% | [3]; 10 µM unless noted 86.7% | [4] 72.3% | [5] 113% | [6]; 10 µM unless noted 93.2% | [7]; 10 µM unless noted 88.5% | [8] 97.7%

Cc1ccccc1-n1c(/C=C\c2ccccn2)nc2ccccc2c1=O
inactive: [1]; 10 µM unless noted 44.9% | [2]; 10 µM unless noted 87.9% | [5] 73.7% | [6]; 10 µM unless noted 64.5% | [8] 83.2%
